Laboratory results reported in PubChem BioAssay.
Activity calls are given as the source filed them.

Tests used:
[1] = system: Plasmodium falciparum Sir2 (PF13_0152, Sir2A); experiment: Plasmodium falciparum Sir2A binding compounds – biochemical, small-molecule microarray, 635 nm fluorescence, primary screen (AID 1098); conditions: fluorescence 635 nm, higher = more signal;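 further: score merges spot fluorescence intensity with its signal-to-noise ratio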
[2] = probe aDKK1 binding to arrayed compounds – biochemical, biotinylated probe, 635/667 nm fluorescence, primary screen (AID 1099); conditions: small-molecule microarray, higher = more signal;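 further: score merges 667nm spot fluorescence with signal to noise across triplicate slides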
[3] = probe aCHRDL2 binding to arrayed compounds – biochemical, biotinylated probe, 635/667 nm fluorescence, primary screen (AID 1100); conditions: small-molecule microarray, higher = more signal
[4] = change in splice reporter luminescence, either direction, cell-based, HEK293, spliceosome inhibition project, primary screen (AID 1101); conditions: HEK293 splicing luciferase reporter, 24 h, higher = more signal, called active from +8 up or from −8 down;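 further: HEK293 cells carrying a splicing-competent luciferase reporter gene; test concentration not given here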
[5] = biological target: Fibroblast growth factor 10 (Homo sapiens) (UniProt O15520); experiment: compounds binding fibroblast growth factor 10 – biochemical, small-molecule microarray, 635 nm fluorescence, primary screen (AID 1102); conditions: FGF10 binding, fluorescence 635 nm, higher = more signal
Chain of Fibroblast growth factor 10 (Homo sapiens) (O15520 whole entry, looked up): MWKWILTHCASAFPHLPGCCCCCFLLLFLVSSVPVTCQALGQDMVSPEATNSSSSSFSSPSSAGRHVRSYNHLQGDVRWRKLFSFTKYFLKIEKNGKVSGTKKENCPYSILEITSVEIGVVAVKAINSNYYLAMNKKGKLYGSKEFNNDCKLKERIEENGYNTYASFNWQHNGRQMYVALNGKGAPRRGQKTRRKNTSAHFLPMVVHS

[6] = system: glycogen synthase kinase-3 (GSK3A per assay name; protocol says GSK3B); experiment: compounds binding glycogen synthase kinase-3 – biochemical, small-molecule microarray, 635 nm fluorescence, GSK3A, primary screen (AID 1103); conditions: fluorescence 635 nm, higher = more signal; further: the record names both GSK3A and GSK3B
[7] = biological target: Epidermal growth factor receptor (Homo sapiens) (UniProt P00533); experiment: compounds binding epidermal growth factor receptor – biochemical, small-molecule microarray, 635 nm fluorescence, primary screen (AID 1104); conditions: EGFR binding, higher = more signal;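 further: score merges 667 nm emission intensity with spot signal to noise over triplicate slides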
Chain of Epidermal growth factor receptor (Homo sapiens) (P00533 whole entry, looked up): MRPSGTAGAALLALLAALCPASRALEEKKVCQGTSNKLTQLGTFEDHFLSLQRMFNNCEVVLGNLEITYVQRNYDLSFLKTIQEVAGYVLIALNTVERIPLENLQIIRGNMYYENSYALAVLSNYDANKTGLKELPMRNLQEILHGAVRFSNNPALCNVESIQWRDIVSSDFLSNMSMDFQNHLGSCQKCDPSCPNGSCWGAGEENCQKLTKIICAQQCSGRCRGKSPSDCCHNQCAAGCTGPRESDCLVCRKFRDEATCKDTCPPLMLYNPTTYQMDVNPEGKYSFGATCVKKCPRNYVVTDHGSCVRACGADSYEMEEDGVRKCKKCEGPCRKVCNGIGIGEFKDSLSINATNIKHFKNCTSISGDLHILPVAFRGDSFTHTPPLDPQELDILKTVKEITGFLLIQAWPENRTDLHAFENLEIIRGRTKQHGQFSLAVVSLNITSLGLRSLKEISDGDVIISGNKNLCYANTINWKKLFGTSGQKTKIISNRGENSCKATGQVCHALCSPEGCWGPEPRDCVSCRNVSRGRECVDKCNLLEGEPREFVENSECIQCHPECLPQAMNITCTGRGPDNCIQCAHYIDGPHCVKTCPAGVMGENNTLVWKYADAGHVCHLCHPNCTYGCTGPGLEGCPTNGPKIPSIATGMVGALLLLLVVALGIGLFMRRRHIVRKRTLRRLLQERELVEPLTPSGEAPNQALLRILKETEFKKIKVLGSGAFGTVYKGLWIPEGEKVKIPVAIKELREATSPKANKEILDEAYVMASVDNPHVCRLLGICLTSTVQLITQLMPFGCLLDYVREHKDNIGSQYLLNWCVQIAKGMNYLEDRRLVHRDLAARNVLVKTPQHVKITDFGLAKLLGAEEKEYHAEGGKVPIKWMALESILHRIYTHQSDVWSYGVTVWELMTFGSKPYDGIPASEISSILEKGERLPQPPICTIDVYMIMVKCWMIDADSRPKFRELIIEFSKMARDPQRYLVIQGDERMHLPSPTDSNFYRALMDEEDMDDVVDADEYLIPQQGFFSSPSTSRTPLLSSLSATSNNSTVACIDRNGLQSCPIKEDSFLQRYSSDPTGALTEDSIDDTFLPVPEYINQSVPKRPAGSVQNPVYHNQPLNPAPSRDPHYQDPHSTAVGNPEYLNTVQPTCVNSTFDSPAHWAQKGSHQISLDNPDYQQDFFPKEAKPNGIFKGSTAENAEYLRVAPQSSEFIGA

[8] = biological target: Follistatin-related protein 3 (Homo sapiens) (UniProt O95633); experiment: compounds binding follistatin-related protein 3 – biochemical, small-molecule microarray, 635 nm fluorescence, primary screen (AID 1105); conditions: FSTL3 binding, higher = more signal;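 further: score merges emission near 667 nm and signal to noise per printed spot across three slides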
Chain of Follistatin-related protein 3 (Homo sapiens) (O95633 whole entry, looked up): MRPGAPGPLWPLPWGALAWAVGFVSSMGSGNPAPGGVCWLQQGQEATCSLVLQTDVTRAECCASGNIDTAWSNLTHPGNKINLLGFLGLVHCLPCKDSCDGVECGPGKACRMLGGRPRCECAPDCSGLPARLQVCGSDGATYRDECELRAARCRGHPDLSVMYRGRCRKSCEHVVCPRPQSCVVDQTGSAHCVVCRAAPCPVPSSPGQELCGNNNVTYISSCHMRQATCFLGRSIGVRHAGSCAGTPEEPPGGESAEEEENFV

[9] = biological target: Dickkopf-related protein 1 (Homo sapiens) (UniProt O94907); experiment: small molecules binding DKK1 protein – biochemical, small-molecule microarray, 635 nm fluorescence scan, primary screen (AID 1106); conditions: higher = more signal;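 further: score merges emission near 667 nm with signal to noise over three replicate slides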
Chain of Dickkopf-related protein 1 (Homo sapiens) (O94907 whole entry, looked up): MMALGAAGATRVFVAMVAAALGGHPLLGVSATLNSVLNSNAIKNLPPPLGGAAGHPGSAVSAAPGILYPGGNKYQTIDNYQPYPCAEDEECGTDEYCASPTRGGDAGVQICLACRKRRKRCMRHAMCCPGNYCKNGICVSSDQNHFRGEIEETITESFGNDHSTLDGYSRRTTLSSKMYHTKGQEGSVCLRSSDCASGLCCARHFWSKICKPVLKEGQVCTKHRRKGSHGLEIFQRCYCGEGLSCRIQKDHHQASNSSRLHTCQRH

[10] = system: Inhibin beta A chain (activin A); experiment: small molecules binding activin A – biochemical, small-molecule microarray, 635 nm fluorescence scan, primary screen (AID 1107); conditions: INHBA, higher = more signal;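 further: mouse activin A protein probed at 4.33 µg/mL on printed slides; score merges bound-protein fluorescence near 667 nm with spot signal-to-noise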
[11] = system: Human papillomavirus type 1a protein E7 (residues 44-93); experiment: small molecules binding HPV E7 44-93 – biochemical, small-molecule microarray, residues 44-93, 635 nm fluorescence, primary screen (AID 1108); conditions: fluorescence 635 nm, higher = more signal;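 further: E7 fragment applied at 1 µg/mL in TBST for 1 h at 4 C; score combines spot fluorescence with its signal to noise ratio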
[12] = hepatitis C replication reporter changes, two-sided – Huh7 cells, luciferase reporter, HCV replication inhibitor project, primary screen (AID 1109); conditions: Huh7 HCV replicon luciferase reporter, 48 h; higher = more signal;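 further: huh7 hepatoma cells harbouring a luciferase neomycin HCV replicon reporter; luciferase luminescence as measure of HCV replicon replication; test concentration not given here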
[13] = biological target: Left-right determination factor 2 (Homo sapiens) (UniProt O00292); experiment: small molecules binding LEFTY2 protein – biochemical, small-molecule microarray, 635 nm fluorescence scan, primary screen (AID 1110); conditions: higher = more signal
Chain of Left-right determination factor 2 (Homo sapiens) (O00292 whole entry, looked up): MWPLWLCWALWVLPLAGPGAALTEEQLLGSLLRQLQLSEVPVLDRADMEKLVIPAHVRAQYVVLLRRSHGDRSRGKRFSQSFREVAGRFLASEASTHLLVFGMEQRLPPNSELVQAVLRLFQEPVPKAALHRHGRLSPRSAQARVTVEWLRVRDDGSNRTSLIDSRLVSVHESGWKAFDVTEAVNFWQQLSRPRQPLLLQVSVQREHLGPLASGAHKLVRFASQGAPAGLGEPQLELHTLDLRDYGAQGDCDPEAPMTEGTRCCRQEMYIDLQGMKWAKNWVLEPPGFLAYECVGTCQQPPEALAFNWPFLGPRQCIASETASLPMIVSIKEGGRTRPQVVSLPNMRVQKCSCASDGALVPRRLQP

[14] = biological target: Calmodulin-1 (Homo sapiens) (UniProt P0DP23); experiment: small molecules binding calmodulin-1 with EGTA – biochemical, small-molecule microarray, Cy5-labelled CALM1, profiling panel (AID 1111); conditions: Cy5-CALM1 binding fluorescence, higher = more signal;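 further: labelled calmodulin applied in Tris saline Tween buffer holding calcium plus EGTA and DTT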
[15] = biological target: Calmodulin-1 (Homo sapiens) (UniProt P0DP23); experiment: small molecules binding Ca-loaded calmodulin-1 – biochemical, small-molecule microarray, Cy5-labelled CALM1, plus calcium, artefact control for SMM control-protein annotation, profiling panel (AID 1112); conditions: Cy5-CALM1 binding fluorescence, higher = more signal;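 further: score merges spot fluorescence with signal to noise from triplicate slides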
[16] = probe aWnt5a binding to arrayed compounds – biochemical, biotinylated probe, 635/667 nm fluorescence, primary screen (AID 1113); conditions: small-molecule microarray, higher = more signal;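 further: score merges 667 nm fluorescence intensity with signal-to-noise per printed feature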
[17] = probe aShh binding to arrayed compounds – biochemical, biotinylated probe, 635/667 nm fluorescence, primary screen (AID 1114); conditions: small-molecule microarray, higher = more signal;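 further: probe is biotin-labelled aShh protein from a stem cell growth factor screen; measures binding of labelled protein to compounds printed on the slide; score merges feature fluorescence at 667 nm with signal-to-noise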
[18] = probe aNog binding to arrayed compounds – biochemical, biotinylated probe, 635/667 nm fluorescence, primary screen (AID 1115); conditions: small-molecule microarray, higher = more signal;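 further: probe is biotinylated aNog protein used at 0.15 µg/mL for 1 h at 4 C; z-score combines 667 nm fluorescence of each spot with its signal to noise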
[19] = biological target: Torsin-1A-interacting protein 1 (Homo sapiens) (UniProt Q5JTV8); experiment: compound microarray binding of lysate hLAP1 – cell lysate, small-molecule microarray, COS7 lysate, 635/667 nm fluorescence, primary screen (AID 1116); conditions: 635 nm fluorescence, higher = more signal
Chain of Torsin-1A-interacting protein 1 (Homo sapiens) (Q5JTV8 whole entry, looked up): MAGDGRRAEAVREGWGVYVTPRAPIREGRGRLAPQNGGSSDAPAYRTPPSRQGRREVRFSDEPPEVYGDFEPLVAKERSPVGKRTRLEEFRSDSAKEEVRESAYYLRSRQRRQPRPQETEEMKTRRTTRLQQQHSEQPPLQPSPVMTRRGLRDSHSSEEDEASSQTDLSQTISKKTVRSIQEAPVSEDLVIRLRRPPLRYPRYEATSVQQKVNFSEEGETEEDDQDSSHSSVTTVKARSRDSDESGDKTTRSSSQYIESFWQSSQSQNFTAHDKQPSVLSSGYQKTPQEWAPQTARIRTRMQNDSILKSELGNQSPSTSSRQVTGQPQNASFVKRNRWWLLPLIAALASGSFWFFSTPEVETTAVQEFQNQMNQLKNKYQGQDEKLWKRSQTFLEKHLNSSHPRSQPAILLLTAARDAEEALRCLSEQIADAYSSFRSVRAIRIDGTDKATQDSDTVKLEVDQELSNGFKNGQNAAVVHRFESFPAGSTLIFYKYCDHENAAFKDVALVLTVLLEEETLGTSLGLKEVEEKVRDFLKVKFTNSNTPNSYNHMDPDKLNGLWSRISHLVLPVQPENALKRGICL

[20] = biological target: Alpha-bungarotoxin (Bungarus multicinctus) (UniProt P60615); experiment: compounds binding labelled alpha-BTX control protein – biochemical, small-molecule microarray, Alexa647 label, 635/667 nm fluorescence, artefact control for SMM control protein annotation, profiling panel (AID 1117); conditions: alpha-BTX-A647 binding fluorescence, higher = more signal
Chain of Alpha-bungarotoxin (Bungarus multicinctus) (P60615 whole entry, looked up): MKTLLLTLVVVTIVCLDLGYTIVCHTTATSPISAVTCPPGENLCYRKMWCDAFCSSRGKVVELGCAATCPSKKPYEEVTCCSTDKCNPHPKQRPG

Compound	composite z-score [1]	composite z-score [2]	composite z-score [3]	z-score [4]	composite z-score [5]	composite z-score [6]	composite z-score [7]	composite z-score [8]	composite z-score [9]	composite z-score [10]	composite z-score [11]	z-score [12]	composite z-score [13]	composite z-score [14]	composite z-score [15]	composite z-score [16]	composite z-score [17]	composite z-score [18]	composite z-score [19]	composite z-score [20]
C=CCNC(=O)[C@@H]1[C@H]2C(=O)O[C@H](c3ccccc3)[C@H](c3ccccc3)N2[C@H](c2ccccc2OCCO)[C@@]12C(=O)N(C(=O)OCCOC)c1ccc(C#CC3=CCCCC3)cc12	1.26	0.057	0.144	-1.1 (inactive)	1.15	1.16	0.469	0.831	0.373	-0.0496	0.829	-2.12	0.167	0.743	-0.0835	-0.124	-0.0553	0.394	1.15	1.59
CO[C@H]1O[C@H](CO)[C@@H](OC(=O)Nc2ccc(C(F)(F)F)cc2)[C@H](OC(=O)Nc2ccc3c(c2)OCO3)[C@H]1OC(=O)Nc1ccc2c(c1)OCO2	1.5	0.517	0.63	-0.412 (inactive)	0.844	1.28	-0.279	0.871	0.214	0.483	1.33	-2.79	0.0746	1.84	-0.367	0.0438	0.0437	0.925	2	0.648
CC(C)(C)OC(=O)CC[C@]1(C(=O)NCCN2CCOCC2)N=C(c2ccc(OCCCO)cc2)O[C@H]1c1ccccc1	1	0.214	0.93	0.66 (inactive)	-0.426	-1.04	-0.174	-0.713	-1.02	0.992	1.18	0.0186	-0.103	1.78	0.598	-0.0203	-0.153	0.593	-0.299	1.57
C[N+](C)(C)CCCC[C@@H]1NC(=O)[C@@H]2C[C@H](C(=O)O)[C@H](c3ccc(O)cc3)N2C1=O	-0.72	0.0476	0.937	0.116 (inactive)	-1.57	-1.32	-1.04	0.0994	-0.0081	0.614	-3.49	0.964	-0.566	-0.0386	0.305	-0.197	-0.141	-0.359	0.136	0.0213
COc1ccccc1CN1C(=O)c2ccccc2[C@@H](C(=O)NC(C)C)[C@@H]1c1ccc(CO)cc1	0.567	0.711	0.756	0.011 (inactive)	1.33	1.23	0.754	1.24	0.673	0.93	0.636	-0.861	0.4	0.301	-0.508	0.236	0.14	-0.637	0.902	1.06
COc1cc(CO)cc(I)c1O[C@H]1C=C(C(=O)NCCO)C[C@@H](NCc2ccccc2F)[C@@H]1O	0.947	-0.28	-0.18	-0.977 (inactive)	1.06	0.417	0.152	0.638	0.239	0.0253	0.509	-2.62	0.365	-0.154	-0.327	-0.264	-0.138	-0.103	1.4	0.109
CCOC(=O)C[C@H]1[C@H](OC(=O)c2ccc(-c3ccccc3)cc2)[C@@H](NC(=O)c2ccc3ccccc3n2)c2cc(OCCCO)ccc2N1C(=O)c1ccccc1	0.418	0.048	0.475	0.0748 (inactive)	0.785	0.653	0.143	1.09	0.216	0.407	1.33	-1.1	0.479	0.992	0.389	-0.0606	-0.0904	-0.302	0.574	0.452
CN(C)CCCN1C(=O)[C@@]2(c3ccc([N+](=O)[O-])cc3)CC(=O)N(CC34CC5CC(CC(C5)C3)C4)[C@@H]2c2ccc(CO)cc21	1.68	1.83	0.543	0.626 (inactive)	-0.173	0.443	-0.708	-0.116	-0.482	0.144	0.869	-1.49	-0.741	-0.301	-0.828	-0.152	0.111	-0.302	-0.301	-0.0251
COCCOC(=O)N1C(=O)[C@@]2(c3cc(C#CC4=CCCCC4)ccc31)[C@H](c1ccccc1OCCO)N1[C@H](c3ccccc3)[C@H](c3ccccc3)OC(=O)[C@H]1[C@@H]2C(=O)N1CCc2cc(OC)c(OC)cc2C1	0.162	-0.636	-0.834	-0.222 (inactive)	0.848	1.18	0.733	1.4	0.356	-0.244	1.33	-1.81	0.336	-0.141	-0.383	-0.121	-0.176	-0.008	0.336	0.761
C=CCOC(=O)[C@H]1[C@@H]2C(=O)O[C@@H](c3ccccc3)[C@@H](c3ccccc3)N2[C@@H](c2ccc(OCCOC(=O)[C@H]3C[C@H]4C(=O)N[C@@H](Cc5ccccc5)C(=O)N4[C@H]3c3cccc(OCCO)c3)cc2)[C@]12C(=O)Nc1ccc(I)cc12	1.12	-0.298	-0.0762	0.959 (inactive)	1.24	1.28	0.536	1.29	0.759	0.17	1.38	-1.68	0.692	0.384	0.334	0.0004	-0.144	-0.175	1.25	1.35
C=C(C(=O)CC[C@H](OC(C)=O)c1cccc(OCCO)c1)C(C)C	-0.382	-0.352	-0.115	0.143 (inactive)	-0.924	-1.24	-1.31	-0.835	-1.07	0.0244	-0.521	-1.01	-0.728	-0.765	-0.608	-0.206	-0.117	-0.107	-0.397	1.98
